Measurements as given in the supplement of paper PMC10981050.
“And” between values parts separate entries of the source, which are not always exact repeats. Equal entries are not always repeated. Structures can show the parent of a compound that is named as a salt.

Experiments:
Experiment in all cases: cell viability relative to vehicle control; higher = less cytotoxic
Conditions in all cases: 10 µM
K562 = tested on: K562
Procedure, shortened: (§1)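 Four leukaemia lines, as CRISPR-edited mutant clones and isogenic wild-type clones, were tested against Selleck bioactive, kinase and epigenetic probe libraries after removal of identity-inconsistent compounds. Cells were exposed to a single 10 µM dose for 48 h, and CellTiter-Glo luminescence was then read. Viability was calculated relative to the on-plate vehicle control.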

MARIMO = tested on: MARIMO
Procedure, shortened: as §1

MOLM14 = tested on: MOLM14
Procedure, shortened: as §1

OCI-AML2 = tested on: OCI-AML2
Procedure, shortened: as §1

SMILES | cell viability (K562; SRSF2 genotype: SRSF2 P95H/wt) | cell viability (K562; SRSF2 genotype: SRSF2 wt/wt) [%] | cell viability (MARIMO; SRSF2 genotype: SRSF2 P95H/wt) [%] | cell viability (MARIMO; SRSF2 genotype: SRSF2 wt/wt) [%] | cell viability (MOLM14; SRSF2 genotype: SRSF2 P95H/wt) [%] | cell viability (MOLM14; SRSF2 genotype: SRSF2 wt/wt) [%] | cell viability (OCI-AML2; SRSF2 genotype: P95H/wt) [%] | cell viability (OCI-AML2; SRSF2 genotype: wt/wt) [%]
Cc1cnc(C(=O)NCCc2ccc(S(=O)(=O)NC(=O)NC3CCCCC3)cc2)cn1 [Glipizide (Glucotrol)] | 93.8% and 94.9% | 91.6 | 90.9 | 104 | 94.3 | 92.5 | 96.6 | 97.4
C/C=C/c1ccc(OC)cc1 [Trans-Anethole] | 107% and 99.3% | 97.3 | 103 | 102 | 103 | 103 | 92 | 116
COc1c2occc2cc2ccc(=O)oc12 [Methoxsalen (Oxsoralen)] | 108% and 106% | 107 | 106 | 106 | 105 | 111 | 98.1 | 107
Cc1cc(C)c(CNC(=O)c2cc(-c3ccc(N4CCN(C)CC4)nc3)cc3c2c(C)cn3C(C)C)c(=O)[nH]1 | 83.8% and 78.9% | 86 | 90.1 | 94.2 | 80.4 | 83.3 | 70.6 | 82.2
CC(C)(C)c1cc(NC(=O)Nc2ccc(Oc3ccnc4[nH]c(=O)cnc34)cc2F)n(-c2ccccc2)n1 | 30% and 44% | 25.7 | 14.6 | 9.05 | 7.07 | 2.65 | 6.64 | 15.8
C[C@H]1COc2c(N3CCN(C)CC3)c(F)cc3c(=O)c(C(=O)O)cn1c23 [Levofloxacin hydrate] | 93.5% and 91% | 95.8 | 94.3 | 98.4 | 97.2 | 97.9 | 93.3 | 92.1
Cn1c(-c2ccccc2C(F)(F)F)nnc1C12CCC(c3noc(C4CC(F)(F)C4)n3)(CC1)CC2 | 87.3% and 92.5% | 84.7 | 88 | 99.8 | 79.8 | 87.7 | 99 | 94.8
CCCC(=O)Nc1ncnc2c1ncn2[C@@H]1O[C@@H]2COP(=O)(O)O[C@H]2[C@H]1OC(=O)CCC [Dibutyryl-cAMP (Bucladesine)] | 91.3% and 90.5% | 92.8 | 87.2 | 97.4 | 83.6 | 94.4 | 104 | 97.7
COc1ccc(C(NC(=O)c2cnc(-c3cccnn3)[nH]c2=O)c2ccc(OC)cc2)cc1 | 115% and 108% | 111 | 99 | 99.6 | 104 | 104 | 106 | 113
CCOc1nc2cccc(C(=O)OCc3oc(=O)oc3C)c2n1Cc1ccc(-c2ccccc2-c2noc(=O)[nH]2)cc1 [Azilsartan Medoxomil (TAK-491)] | 97.7% | 95.6 | 101 | 108 | 105 | 102 | 102 | 103
CCOC(=O)c1ccc(C#Cc2ccc3c(c2)C(C)(C)CCS3)nc1 [Tazarotene (Avage)] | 81% and 84.7% | 78.1 | 46.6 | 40.8 | 76.2 | 88.1 | 14.1 | 27.8
CO[C@H]1C[C@@H]2CC[C@@H](C)[C@@](O)(O2)C(=O)C(=O)N2CCCC[C@H]2C(=O)O[C@H]([C@H](C)C[C@@H]2CC[C@@H](OCCO)[C@H](OC)C2)CC(=O)[C@H](C)/C=C(\C)[C@@H](O)[C@@H](OC)C(=O)[C@H](C)C[C@H](C)/C=C/C=C/C=C/1C [Everolimus (RAD001)] | 59.9% and 63.6% | 70.4 | 73.8 | 71.6 | 57.4 | 51.4 | 60 | 61.6
Cc1cc(C2CCCCC2)n(O)c(=O)c1 [Ciclopirox ethanolamine] | 59.6% and 58.8% | 47.2 | 21.4 | 26.4 | 8.86 | 2.23 | 18 | 18
COc1ncnc(NS(=O)(=O)c2ccc(N)cc2)c1OC [Sulfadoxine (Sulphadoxine)] | 103% and 107% | 98.1 | 104 | 105 | 95.4 | 100 | 98.5 | 96.3
O=C(NOCC(O)CO)c1cc(Br)c(F)c(F)c1Nc1ccc(I)cc1F (centres undefined) | 81.1% and 89.7% | 83.2 | 41.3 | 37.3 | 50.1 | 36.6 | 40.6 | 45
CC(C)C[C@@H](C=O)NC(=O)[C@H](CC(C)C)NC(=O)[C@H](CC(C)C)NC(=O)OCc1ccccc1 | 1.82% and 1.99% | 1.37 | 0.54 | 1.13 | 0.49 | 0.53 | 0.36 | 0.41
C[C@H](C[C@H](O)[C@H]1OC1(C)C)C1=C2C[C@H](O)[C@H]3[C@@]4(C)CCC(=O)C(C)(C)[C@@H]4CC[C@]3(C)[C@@]2(C)CC1 [Alisol B] | 81.2% and 83.7% | 78.7 | 70.8 | 48.2 | 86.7 | 87.4 | 70.3 | 72.7
CO/N=C1\C[C@]2(C[C@@H]3C[C@@H](C/C=C(\C)C[C@@H](C)/C=C/C=C4\CO[C@@H]5[C@H](O)C(C)=C[C@@H](C(=O)O3)[C@]45O)O2)O[C@H](/C(C)=C/C(C)C)[C@H]1C [Moxidectin] | 59.6% and 63.5% | 66.4 | 54.6 | 67.3 | 46.9 | 53.3 | 40.1 | 25.3
O=c1[nH]cnc2c1ncn2[C@H]1C[C@H](O)[C@@H](CO)O1 [2'-Deoxyinosine] | 120% and 113% | 116 | 104 | 107 | 105 | 118 | 103 | 111

SMILES | cell viability (K562; SRSF2 genotype: SRSF2 P95H/wt) | cell viability (K562; SRSF2 genotype: SRSF2 wt/wt) [%] | cell viability (MARIMO; SRSF2 genotype: SRSF2 P95H/wt) [%] | cell viability (MARIMO; SRSF2 genotype: SRSF2 wt/wt) [%] | cell viability (MOLM14; SRSF2 genotype: SRSF2 P95H/wt) [%] | cell viability (MOLM14; SRSF2 genotype: SRSF2 wt/wt) [%] | cell viability (OCI-AML2; SRSF2 genotype: P95H/wt) [%] | cell viability (OCI-AML2; SRSF2 genotype: wt/wt) [%]
Cn1ncc(Cl)c1-c1cc(C(=O)N[C@H](CN)Cc2cccc(F)c2)sc1Cl | 49.3% and 45.9% | 51 | 67.5 | 63.7 | 34.9 | 37.3 | 33.6 | 48.6
CC(C)[C@H](C(=O)Nc1ccc(C(=O)NO)cc1)c1ccccc1 | 1.61% and 11.3% | 3.69 | 5.31 | 12.1 | 0.73 | 0.52 | 2.49 | 4.03
C[C@]12C=CC(=O)N[C@@H]1CC[C@@H]1[C@@H]2CC[C@]2(C)[C@@H](C(=O)Nc3cc(C(F)(F)F)ccc3C(F)(F)F)CC[C@@H]12 [Dutasteride] | 94.4% and 96.6% | 95 | 102 | 94.1 | 96 | 98.3 | 101 | 94.7
CCn1c(=O)c2c(nc(/C=C/c3ccc(OC)c(OC)c3)n2C)n(CC)c1=O [Istradefylline (KW-6002)] | 90.7% and 83.8% | 85.1 | 81.1 | 95.3 | 96.5 | 97.6 | 117 | 92.4
COc1ccc2cc(C(=O)O)ccc2c1 [6-Methoxy-2-naphthoic acid] | 108% and 98.7% | 94.2 | 92 | 99.7 | 88.6 | 93.8 | 89.4 | 92.4
CO/N=C(\C(=O)N[C@@H]1C(=O)N2C(C(=O)[O-])=C(C[N+]3(C)CCCC3)CS[C@H]12)c1csc(N)n1 [Cefepime Dihydrochloride Monohydrate] | 101% and 102% | 106 | 96.3 | 109 | 105 | 107 | 104 | 113
C=C[C@H]1CN2CC[C@H]1C[C@H]2[C@H](O)c1ccnc2ccc(OC)cc12 [Quinine hydrochloride dihydrate] | 90.8% and 92.7% | 88 | 87.7 | 86.5 | 79.7 | 93.2 | 88.9 | 84.9
C[C@@H]1C/C=C/C=C/C=C/C=C/[C@H](O[C@@H]2O[C@H](C)[C@@H](O)[C@H](N)[C@@H]2O)C[C@@H]2O[C@](O)(C[C@@H](O)C[C@H]3O[C@@H]3/C=C/C(=O)O1)C[C@H](O)[C@H]2C(=O)O [Natamycin] | 102% and 105% | 102 | 100 | 105 | 98.5 | 104 | 101 | 110
O=C(O)C(O)Cc1ccc(O)c(O)c1 (centres undefined) [Sodium Danshensu] | 98.7% and 92.4% | 95.5 | 95.5 | 107 | 96.4 | 98.8 | 93.7 | 104
CS(=O)(=O)CCNCc1ccc(-c2ccc3ncnc(Nc4ccc(OCc5cccc(F)c5)c(Cl)c4)c3c2)o1 | 54.6% and 37% | 56.7 | 88.7 | 90.3 | 86.2 | 60.6 | 65 | 59.5
C[C@@H]1[C@H](O)[C@@H](C)/C=C/C=C/C=C/C=C/C=C/C=C/C=C/[C@H](O[C@@H]2O[C@H](C)[C@@H](O)[C@H](N)[C@@H]2O)C[C@@H]2O[C@](O)(C[C@@H](O)C[C@@H](O)[C@H](O)CC[C@@H](O)C[C@@H](O)CC(=O)O[C@H]1C)C[C@H](O)[C@H]2C(=O)O [Amphotericin B] | 97.4% and 101% | 104 | 110 | 103 | 93.9 | 101 | 126 | 110
CN(C)/N=N/c1[nH]cnc1C(N)=O [Dacarbazine (DTIC-Dome)] | 117% and 112% | 110 | 108 | 107 | 97.6 | 108 | 107 | 112
Cc1ncc(Cl)cc1NCc1ccc(C(=O)N[C@@H](CC2CCCC2)C(=O)NC2CC2)s1 | 82.9% and 83.4% | 82.1 | 76.2 | 94 | 65 | 66.1 | 72.9 | 71.3
CC(C)(C)c1ccc(S(=O)(=O)NCc2ccc(C(=O)Nc3cccnc3)cc2)cc1 | 31.8% and 20.2% | 26.6 | 20.9 | 32.5 | 9.88 | 1.9 | 5.52 | 5.41
O=C(NS(=O)(=O)c1ccc(Br)s1)c1ccc(Cl)cc1Cl | 92.9% and 102% | 103 | 97 | 98.4 | 61.8 | 83.3 | 73.9 | 87.6
CC(C)CCNC(=O)[C@H](CC(C)C)NC(=O)[C@H]1O[C@@H]1C(=O)O [Loxistatin Acid (E-64C)] | 107% and 106% | 100 | 102 | 104 | 101 | 104 | 106 | 105
N/C(=N\N=C\c1ccc(Cl)cc1)N/N=C/c1ccc(Cl)cc1 [Robenidine Hydrochoride] | 70.9% and 65.6% | 67.4 | 65.7 | 67.8 | 59.2 | 65.9 | 60.2 | 73.3
CC1OC(OC2C(OC3CC4(C)C(CC(O)C5C(C6(C)CCC(C(C)(C)O)O6)CCC54C)C4(C)CCC(O)C(C)(C)C34)OC(CO)C(O)C2O)C(O)C(O)C1O (centres undefined) [Pseudoginsenoside F11] | 107% and 104% | 111 | 107 | 103 | 113 | 108 | 103 | 98.4
CC1(C)CC[C@]2(C(=O)O[C@@H]3O[C@H](CO)[C@@H](O)[C@H](O)[C@H]3O)CC[C@]3(C)C(=CC[C@@H]4[C@@]5(C)CC[C@H](O[C@@H]6O[C@H](C(=O)O)[C@@H](O)[C@H](O)[C@H]6O[C@@H]6O[C@H](CO)[C@@H](O)[C@H](O)[C@H]6O)C(C)(C)[C@@H]5CC[C@]43C)[C@@H]2C1 [Ginsenoside Ro] | 101% and 95.6% | 95.9 | 102 | 110 | 100 | 98.5 | 97.8 | 109
